Bioassay records (PubChem BioAssay)
KB-3-1 tox – KB-3-1 parental cell cytotoxicity. KB-3-1 viability, CellTiter-Glo ATP luminescence, 72 h. Potency, µM (titrated, usually from 46.1 µM), actives largely listed as cytotoxic. 1.4% of 400,000 active. AID 1347075; note: % is set by controls: 0 for no effect and ±100 for the full control effect; nearly all actives have a fitted effect of over 60% in size
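Luminescent ATP read-out (CellTiter-Glo) measures survival of drug-naive KB-3-1 cells after 72 h compound exposure at 37 °C. Titration series was screened from lowest to highest concentration, with DMSO vehicle plates as background controls.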
MCF10A rerep – DNA re-replication induction in MCF 10a cells. MCF 10A DNA re-replication, Hoechst nuclear intensity, 48 h. Potency, µM (titrated, usually from 46.1 µM), for inactives: top-dose activity, positive = re-replication, hits mostly activators. AID 624296. 2.9% of 350,000 active; note: % of control where 0% means no effect; nearly all actives have a fitted effect of over 50% in size
KB-V1 cytotox – kills drug-selected multidrug resistant KB-V1 cells; AID 1347076; KB-V1 MDR cells viability, CellTiter-Glo, 72 h; 3.4% of 400,000 active; Potency, µM (series often up to 46.1 µM), usual class: cytotoxic; note: % is set by controls: 0 for no effect and ±100 for the full control effect; nearly all actives have a fitted effect of over 60% in size
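Cells of the MDR subline KB-V1 are plated, dosed with compound at multiple concentrations, and incubated 72 h at 37 degrees C; CellTiter-Glo is then added and luminescence read after 10 min.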
ELG1 DNA repair – blocks ELG1-dependent DNA repair in HEK293T cells; HEK293T ELG1-luciferase reporter, luminescence, 16 h; DNA damage induced by 5-fluorouridine; Potency, µM (top dose mostly 46.1 µM), inactives show at the top dose activity change, negative = inhibition, actives largely listed as inhibitors; 2.3% of 330,000 active; AID 504467; note: % is set by controls: 0 for no effect and ±100 for the full control effect; nearly all actives have a fitted effect of over 55% in size
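5-Fluorouridine DNA damage + compound/DMSO, 2,000 cells/well, 16 h, 37 °C/5% CO2. ONE-Glo, 30 min RT, luminescence. Readout = decrease in reporter signal.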
SW480 rereplic – DNA re-replication induction in SW480 cells; SW480 DNA re-replication, Hoechst DNA content imaging, 48 h; Potency, µM (highest dose often 46.1 µM), for inactives: top-dose re-replication activation, usual class: activators; 1.8% of 340,000 active; note: % of control where 0% means no effect; nearly all actives have a fitted effect of over 55% in size
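Hoechst fluorescence of nuclei (405 nm excitation, 500-530 nm emission) measured by plate-scanning imager after 48 hr compound exposure at 37 C; re-replication scored as increased number of nuclei with elevated intensity.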
Starred values were filed as active, the others as inactive; i = inactive; ? = inconclusive; . = no result shown; ! = a repeat was not active; [ ] = another dose, or the depositor's remark. Shown are actives, neighbours in structure and some others; about 8.1% of the full set was active somewhere. Calls come from the whole dose curve; as a rule, active = well fitted curve in the direction sought with a large enough effect; inconclusive = small, poorly fitted or top-dose-only effect, or another doubt; inactive = no such curve, though single readings can be large; an effect the other way counts as inactive or inconclusive. Potency is the fitted concentration of half-maximal effect.

SMILES | KB-3-1 tox | MCF10A rerep | KB-V1 cytotox | ELG1 DNA repair | SW480 rereplic
COc1ccc(OC)c(-c2csc(N(C)C(=O)c3ccco3)n2)c1 | i | ? | i | -12% | -7%
COc1ccccc1N1CCN(C(=O)c2cc3c(s2)-c2ccccc2OC3)CC1 | i | 32% | i | 21µM* | 5%
COc1cccc(NC(=O)CN(C)C(=O)C(Sc2ccccc2)c2ccccc2)c1 (configuration not stated) | ? | 1% | ? | ? | -117%
C[C@@H]1CCCCO[C@H](CN(C)C(=O)c2ccncc2)[C@H](C)CN([C@@H](C)CO)C(=O)c2cc(NC(=O)c3ccccc3)ccc2O1 | i | . | i | . | .
COc1ccc(OC)c(NS(=O)(=O)c2cccs2)c1 | i | 9% | i | -1% | 6%
COc1ccc(S(=O)(=O)Nc2ccc(N3CCOCC3)cc2)cc1 | i | 7% | i | -6% | 7%
COc1ccc(NC(=O)[C@@H]2CCCN2S(=O)(=O)c2ccccc2F)cc1S(=O)(=O)N1CCCCC1 | i | 2% | i | 15µM* | 4%
COc1cccc(-c2nc(CS(=O)(=O)CC(=O)NCc3ccccc3OC)c(C)o2)c1 | i | 4% | i | 1% | -3%
O=C(CN1CCN(c2ccc(O)cc2)CC1)Nc1ccc(SC(F)F)cc1 | ? | ? | i | 9.2µM* | 17%
OC(CN1CCCC1)c1ccccc1 (configuration not stated) | i | . | i | . | .
CCOC(=O)N1CCN(C(=O)CS(=O)Cc2nc(-c3ccc(OC)c(OC)c3)oc2C)CC1 (configuration not stated) | i | 1% | i | 10% | -17%
Nc1ncnc2c1ncn2[C@@H]1O[C@H](CNC(=O)[C@@H](N)Cc2ccc(C(=O)c3ccccc3)cc2)[C@@H](O)[C@H]1O | i | . | i | . | .
O=C(NCCc1ccccc1)C(=O)NCCC1CCCCN1S(=O)(=O)c1cccs1 (configuration not stated) | i | 13% | 2.3µM* | -22% | 3%
CCCCCCCC/C=C\CCCCCCCC(=O)O | i | 30µM*! | i | ? | 3%
O=C(Nc1ccccc1)c1cccc(S(=O)(=O)NCc2ccco2)c1 | ? | 5% | 23µM* | -15% | -3%
CCC(C)Nc1ccc(NC(C)CC)cc1 (configuration not stated) | ? | 2.6µM* | ? | ? | 30%
O=C(Cn1nnc2c(cnn2-c2ccccc2)c1=O)NCc1cccs1 | ? | ? | ? | 0% | 22%
O=C(c1ccccc1)c1sc(N2CCOCC2)nc1-c1ccccc1 | i | 5% | i | -2% | 0%
Cc1noc(C)c1S(=O)(=O)Nc1ccc(C(=O)Nc2ccc(Br)cc2)cc1 | i | . | i | . | .
Nn1cnnc1N/N=C/c1cc(Br)cc(Br)c1O | ? | ? | 2.3µM* | -19% | ?
CCOC(=O)c1[nH]c2ccccc2c1NC(=O)c1ccc(S(=O)(=O)N(C)C)cc1 | i | 2% | i | -11% | 0%
C=CCn1c(SCC(=O)c2cc(C)n(Cc3cccs3)c2C)nnc1-c1ccncc1 | i | -12% | ? | 16µM* | 0%[9.22 µM]
O=C(/C=C/c1ccco1)N(Cc1ccccc1)C1CCS(=O)(=O)C1 (configuration not stated) | i | 0% | i | ? | 15µM*
CN(C)S(=O)(=O)c1ccc(N2CCCC2)c(C(=O)Nc2ccc(F)cc2F)c1 | i | 1% | i | -14% | -3%
CC(C)N(C(=O)[C@H]1C[C@H](CC(=O)NCCCN(C)C)C(=O)N2CCc3c([nH]c4ccc(Cl)cc34)[C@]12C)C(C)C | i | ? | i | ? | 18µM*
SMILES | KB-3-1 tox | MCF10A rerep | KB-V1 cytotox | ELG1 DNA repair | SW480 rereplic
COc1ccc(COc2ccsc2C(=O)Nc2ccc(Cl)c(Cl)c2)cc1 | i | 18µM* | i | -8% | 12%
COc1ccc2c(c1)c1c(c(=O)n(-c3cccc(C)c3)c(=O)n1CC(=O)NCc1ccc(C)cc1)n2C | i | . | ? | . | .
O=C(c1cc(-c2ccccn2)nc2c(Cl)cccc12)N1CCN(S(=O)(=O)c2ccccc2)CC1 | i | 0% | i | 18µM* | 5%
O=C(NNC(=O)c1ccc(Cl)nc1)c1ccncc1 | i | 0% | i | 13% | -6%
COc1ccc2ncc(S(=O)(=O)c3ccccc3)c(N3CCN(c4ccccc4)CC3)c2c1 | i | 14% | i | 16µM* | -10%
O=c1cc(CCl)[nH]c2nc3ccccc3n12 | i | ? | i | -9% | 18µM*
CC(=O)N1CCCc2cc(S(=O)(=O)N3CCC(C)CC3)ccc21 | i | -2% | 21µM* | -7% | -109%
COCc1cc(C)nc2sc(C(=O)Nc3ccccc3Br)c(N)c12 | i | ? | i | 17% | 1.8µM*
CCc1ccc([C@@H]2CC=C(C(=O)O)[C@H](c3ccc(Cl)cc3)N2S(=O)(=O)c2ccc(C)cc2)cc1 | i | 13µM* | i | 14% | -13%
Cc1ccc(C(=O)/C=C/c2ccc3c(c2)OCCO3)c(O)c1 | i | ? | i | ? | -3%
COc1ccc(NC(=O)C2Cc3c(-c4cccc(C(C)=O)c4)ccnc3O2)cc1 (configuration not stated) | 4.1µM* | . | ? | . | .
O=C(CS(=O)c1ccc(C(F)(F)F)cc1[N+](=O)[O-])Oc1ccc(Cl)cc1 (configuration not stated) | ? | 13µM* | i | ? | ?
CN(C)Cc1c(O)ccc2c(-c3ccccc3)cc(=O)oc12 | i | -21% | i | ? | -8%
CC(C)N(Cc1nc(-c2ccccc2)no1)C(=O)CCCN1C(=O)c2ccccc2C1=O | i | -6% | i | -4% | -1%
Cn1c(=O)c2c(ncn2CCOc2cccc(Br)c2)n(C)c1=O | 10µM* | 7% | ? | 8.2µM* | 6%
Cc1ccc(NC(=O)c2cc3ccccc3oc2=N)cc1 | i | -1% | i | ? | ?
O=C(Nc1ncc(Cc2cccc(C(F)(F)F)c2)s1)c1ccc(-c2cccc([N+](=O)[O-])c2)o1 | i | ? | ? | 12µM* | 2%
O=C(Nc1ccc(N2CCCCC2)c(C(=O)O)c1)c1ccco1 | i | -1% | i | ? | -6%
CCCCc1ccc(Nc2nc(CCC)cc(=O)[nH]2)cc1 | ? | 5.8µM* | ? | ? | ?
Cc1cc(C)nc(NC(=NCCc2c[nH]c3ccccc23)NC(=O)Nc2ccc(Cl)cc2)n1 | i | 28% | 8.2µM* | ? | 19%
